From PubChem BioAssay (NCI) come the findings set out here.

This is part of a sample that, as a whole, favours compounds with a hit. Of some 83,000 tested, about 20% had one in any assay.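 Method: cells in 96-well plates; compound added at one concentration; 48 h incubation; percent growth measured; values under 10 scored active.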 A number with no mark means an inactive call. Active and inactive are the calls of the source.

Some test systems named below: DU-145 prostate; K-562 leukemia; MALME-3M melanoma; MDA-MB-231 breast; RXF 393 renal; SF-268 CNS; SF-295 CNS; SF-539 CNS; UACC-257 melanoma; M14 melanoma; HCT-15 colon; HT29 colon; SNB-75 CNS; SNB-19 CNS; U251 CNS; PC-3 prostate; SK-MEL-5 melanoma; UACC-62 melanoma; LOX IMVI melanoma; SK-MEL-28 melanoma.
Holding throughout (experiment): NCI-60 one-dose screen, 48 h (100 = growth as untreated, 0 = no growth, -100 = all killed)
Common to all, as to conditions: 10 µM unless noted

Turning to `Cn1c2c(c3ccc(Cl)c(Cl)c31)C(C#N)C(C)(C)NC2=O` (stereo not given), the growth is 106% in the experiment on DU-145 prostate; 74.5% in the experiment with K-562 leukemia; 90.4% with MALME-3M melanoma; 81.1% in the experiment with MDA-MB-231 breast; 76.4% with RXF 393 renal; 99.6% in the experiment on SF-268 CNS. The growth with SF-295 CNS was 76.1%; in the experiment on SF-539 CNS, 86.2%; with UACC-257 melanoma, 77.4%; in the experiment on M14 melanoma, 90.3%; with HCT-15 colon, 96.1%; in the experiment with HT29 colon, 88.5%. For the same molecule, the growth in the experiment on SNB-75 CNS is 76.6%; with SNB-19 CNS, 91.8%; in the experiment on U251 CNS it was 91.1%; with PC-3 prostate it was 95.1%; in the experiment on SK-MEL-5 melanoma it was 5.3% (active); in the experiment on UACC-62 melanoma, 66.6%. In addition, the growth with LOX IMVI melanoma is 84.4%; in the experiment on SK-MEL-28 melanoma it was 105%.
Regarding `C=C(C)[C@@H]1CCC[C@]2(C(=O)O)CC[C@]3(C)[C@@H](CC[C@@H]4[C@@]5(C)C/C(=C/c6ccncc6)C(=O)C(C)(C)[C@@H]5CC[C@]43C)[C@@H]12`, the growth with DU-145 prostate was 32.9%; with K-562 leukemia it was 13.7%; in the experiment with MALME-3M melanoma, 72%; in the experiment on MDA-MB-231 breast, 12.2%; in the experiment with RXF 393 renal, 34.4%; in the experiment on SF-268 CNS, 52.1%. The growth with SF-295 CNS is 27.2%; in the experiment with SF-539 CNS it was 26.3%; with UACC-257 melanoma it was 57.9%; with M14 melanoma it was 45.8%; with HCT-15 colon it was 5.49% (active); with HT29 colon it was 14.8%. For the same molecule, the growth in the experiment with SNB-75 CNS is 52.6%; with SNB-19 CNS, 46.1%; with U251 CNS it was 17%; in the experiment with PC-3 prostate it was 27.4%; in the experiment with SK-MEL-5 melanoma, 10.6%; with UACC-62 melanoma, 26.8%. Besides, the growth with LOX IMVI melanoma is -9.49% (active); in the experiment on SK-MEL-28 melanoma, 48.4%.
Regarding `CN(CCCNC(=O)CCOCCOCCOCCNC(=O)Cc1ccc2ccc3cccc4ccc1c2c34)CCCNc1cc(-c2ccc3ccccc3c2)nc2ccccc12`, the growth in the experiment with DU-145 prostate was -95.8% (active); in the experiment on K-562 leukemia, -88.3% (active); with MALME-3M melanoma, -69.6% (active); in the experiment on MDA-MB-231 breast it was -70.7% (active); with RXF 393 renal, -37.7% (active); with SF-268 CNS, -82.9% (active). In addition, the growth was -71.1% (active) in the experiment on SF-295 CNS; -98.6% (active) in the experiment on SF-539 CNS; -70% (active) in the experiment with UACC-257 melanoma; -89.7% (active) with M14 melanoma; -77.5% (active) with HCT-15 colon; -87.6% (active) with HT29 colon. In addition, the growth is -95.7% (active) in the experiment with SNB-75 CNS; -95.1% (active) in the experiment with SNB-19 CNS; -70.7% (active) in the experiment with U251 CNS; -93.6% (active) in the experiment on PC-3 prostate; -96% (active) in the experiment with SK-MEL-5 melanoma; -65.9% (active) in the experiment on UACC-62 melanoma. The growth in the experiment on LOX IMVI melanoma is -43.7% (active); with SK-MEL-28 melanoma, -94% (active).
`CCN1C(=O)N(CC)C2C1NN=c1s/c(=C3\C(=O)N(CCC(C)C)c4ccccc43)c(=O)n12` (stereo not given): the growth in the experiment on DU-145 prostate was 7.36% (active); in the experiment with K-562 leukemia, 11.6%; in the experiment with MALME-3M melanoma it was 51.3%; in the experiment with MDA-MB-231 breast, 5.92% (active); in the experiment on RXF 393 renal, 33.2%; in the experiment with SF-268 CNS it was 50.8%. Moreover, the growth was 8.08% (active) in the experiment with SF-295 CNS; -15.2% (active) in the experiment with SF-539 CNS; 65% with UACC-257 melanoma; 13.5% with M14 melanoma; 14.6% with HCT-15 colon; 4.19% (active) in the experiment with HT29 colon. The growth is 21.6% with SNB-75 CNS; 23.3% with SNB-19 CNS; 8.16% (active) with U251 CNS; 28.9% in the experiment with PC-3 prostate; 8.16% (active) in the experiment on SK-MEL-5 melanoma; 18.5% in the experiment on UACC-62 melanoma. Moreover, the growth was 19.2% in the experiment on LOX IMVI melanoma and 59.9% with SK-MEL-28 melanoma.
Take `CCN1CCN(CC(=O)Nc2ccc(-c3cn4c(n3)sc3cc(Oc5ccnc(C(=O)NC)c5)ccc34)cc2)CC1`: the growth was 105% in the experiment with DU-145 prostate; -11.1% (active) in the experiment with K-562 leukemia; 87.7% with MALME-3M melanoma; 85.1% in the experiment on MDA-MB-231 breast; 69.2% in the experiment on RXF 393 renal; 87.2% in the experiment with SF-268 CNS. Besides, the growth in the experiment on SF-295 CNS was 65.4%; with SF-539 CNS, 65.4%; in the experiment with UACC-257 melanoma it was 96.2%; in the experiment on M14 melanoma it was 73.8%; with HCT-15 colon, 77.3%; in the experiment on HT29 colon, -21.8% (active). Moreover, the growth in the experiment with SNB-75 CNS is 82.9%; with SNB-19 CNS, 98.6%; in the experiment on U251 CNS, 64.8%; with PC-3 prostate, 65.8%; with SK-MEL-5 melanoma, 88.3%; in the experiment on UACC-62 melanoma it was 66.9%. For the same molecule, the growth in the experiment on LOX IMVI melanoma was -80.4% (active); in the experiment on SK-MEL-28 melanoma, 74.6%.
